Bioassay records from PubChem BioAssay.
Rows were chosen to be rich in hits. Some 19% of all compounds tested hit in one or more screens of this group.
TDP1 cell CPT: qHTS for Inhibitors of human tyrosyl-DNA phosphodiesterase 1 (TDP1): qHTS in cells in presence of CPT; chicken DT40 Tdp1-/-;hTDP1 cells + 20 nM CPT, ATP luminescence, 48 h; Potency, µM (doses to about 46.2 µM), inactives show at the highest dose activity change, negative = growth inhibition, usual class: inhibitors; 420,000 tested, 12% active; AID 686979, 2013; note: potency is the fitted concentration of half-maximal effect; nearly all actives have a fitted effect of over 55% in size
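Chicken DT40 Tdp1-/- cells complemented with human TDP1, 400 cells/well, exposed to compounds plus 20 nM camptothecin for at least 48 h at 37 C; viability read as ATP content by CellTiter-Glo luminescence.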
ELG1 DNA repair: qHTS screen for small molecules that inhibit ELG1-dependent DNA repair in human embryonic kidney (HEK293T) cells expressing luciferase-tagged ELG1 | HEK293T ELG1-luciferase reporter, luminescence, 16 h; DNA damage induced by 5-fluorouridine | 330,000 tested, 2.3% active | Potency, µM (doses to about 46.1 µM), for inactives: at the highest dose activity change, negative = inhibition, actives largely listed as inhibitors; note: potency is the fitted concentration of half-maximal effect; nearly all actives have a fitted effect of over 55% in size
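DMSO vehicle served as the neutral condition. Each well held 2,000 cells given 5-fluorouridine plus compound; after 16 hr at 37 °C/5% CO2, ONE-Glo was added and luciferase measured 30 min later.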
IL-1B inflam inh: qHTS for Inhibitors of Inflammasome Signaling: IL-1-beta AlphaLISA Primary Screen | THP-1 LPS/ATP IL-1B secretion, AlphaLISA, 16 h; active compounds read low | 360,000 tested, 4.7% active | AID 743279, 2014 | activity change, % at 57.5 µM; in the data active = activity change below about -50%; inconclusive = mostly about -30% to -49%
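THP-1 cells pretreated 1 hr with compounds (up to 57.5 uM final), then stimulated with LPS (250 ng/mL final) plus ATP (1.25 mM final); secreted IL-1B measured by AlphaLISA after 16 hr, decreased signal indicating inhibition.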
TDP1 inh: qHTS Assay for Inhibitors of Tyrosyl-DNA Phosphodiesterase (TDP1) | Tyrosyl-DNA phosphodiesterase 1 (Homo sapiens), Q9NUW8 | recombinant TDP1, AlphaScreen DNA substrate cleavage | Potency, µM (highest dose often 130 µM), inactives show at the highest dose activity change, negative = inhibition, hits mostly inhibitors | 350,000 tested, 0.28% active; note: potency is the fitted concentration of half-maximal effect; nearly all actives have a fitted effect of over 40% in size
Target sequence (Q9NUW8 whole entry, looked up): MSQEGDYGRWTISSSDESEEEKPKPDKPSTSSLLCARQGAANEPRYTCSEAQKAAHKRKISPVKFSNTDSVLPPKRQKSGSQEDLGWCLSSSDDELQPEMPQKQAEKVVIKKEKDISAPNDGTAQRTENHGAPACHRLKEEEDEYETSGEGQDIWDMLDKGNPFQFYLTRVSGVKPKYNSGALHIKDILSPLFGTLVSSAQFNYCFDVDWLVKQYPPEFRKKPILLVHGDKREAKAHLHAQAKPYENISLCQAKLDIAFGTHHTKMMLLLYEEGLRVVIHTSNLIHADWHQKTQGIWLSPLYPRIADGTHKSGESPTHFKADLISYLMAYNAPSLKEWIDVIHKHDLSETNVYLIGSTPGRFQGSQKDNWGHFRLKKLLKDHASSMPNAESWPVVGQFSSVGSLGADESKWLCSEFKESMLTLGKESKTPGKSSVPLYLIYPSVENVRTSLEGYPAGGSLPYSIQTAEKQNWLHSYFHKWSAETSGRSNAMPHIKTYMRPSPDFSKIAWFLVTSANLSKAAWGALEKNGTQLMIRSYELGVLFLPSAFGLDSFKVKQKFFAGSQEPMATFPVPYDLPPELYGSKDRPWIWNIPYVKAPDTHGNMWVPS
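Recombinant E. coli-expressed Tdp1 (1 nM) preincubated with compound 15 min at RT, then 5'-biotin/3'-phosphotyrosine-FITC DNA substrate (15 nM) added for 5 min. AlphaScreen beads (10 ug/ml) added, 10 min RT; tyrosine-FITC cleavage read as signal loss.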
TDP1 cell noCPT: qHTS for Inhibitors of human tyrosyl-DNA phosphodiesterase 1 (TDP1): qHTS in cells in absence of CPT | AID 686978, 2013 | 420,000 tested, 15% active | DT40 Tdp1-/- hTDP1 cells, no CPT, ATP luminescence, 48 h | Potency, µM (highest dose often 46.2 µM), without a hit: top-dose activity change, negative = growth inhibition, most hits filed as inhibitors; note: potency is the fitted concentration of half-maximal effect; nearly all actives have a fitted effect of over 55% in size
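Growth of hTDP1-complemented DT40 Tdp1-knockout cells is measured by ATP luminescence after at least 48 hr compound exposure at 37 °C, with DMSO substituting for the 20 nM CPT used in the parallel screen.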
Giardia kill: Small Molecules that selectively kill Giardia lamblia: qHTS; Giardia lamblia trophozoite viability; activity change, % at 7.66 µM, hits read low; 340,000 tested, 0.15% active; in the data active = activity change below about -80%; inconclusive = between about -30% and that limit;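 note: parasites exposed to compound for two days anaerobically before the ATP read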
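Trophozoites 100 cells/well + cpd; 48 hrs, 37 deg C, anaerobic. ATPLite 1-Step added, 15-30 min RT, luminescence read (ATP-based viability).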
An asterisk follows results filed as active; ? = inconclusive; / = no result given; [ ] = remark or other dose. Unless noted, calls come from the whole dose curve; as a rule, active = well fitted curve in the direction sought with a large enough effect; inconclusive = small, poorly fitted or top-dose-only effect, or another doubt; inactive = no such curve, though single readings can be large; an effect the other way counts as inactive or inconclusive. % is set by controls: 0 for no effect and ±100 for the full control effect.

SMILES | TDP1 cell CPT | ELG1 DNA repair | IL-1B inflam inh | TDP1 inh | TDP1 cell noCPT | Giardia kill
CC(C)(Oc1ccc(Cl)cc1)C(=O)N(Cc1ccccc1)c1ccccn1 | ? | -12.0% | 0.0 | -3.4% | 18.4µM* | 14.5
O=C(CN1CCN(c2ccc(C(F)(F)F)cn2)CC1)NCc1ccc2c(c1)OCO2 | -41.8% | -4.4% | -10.5 | 0.0% | ? | 1.4
Clc1ccc(C2=Nn3c(nnc3-c3cc(-c4ccccc4)n[nH]3)SC2)cc1 | ? | ? | 9.4 | 0.0% | 18.4µM* | -4.0
COc1cc(C=O)ccc1OCC(=O)Nc1cccc(S(=O)(=O)N(C)c2ccccc2)c1 | ? | ? | -7.5 | / | 11.6µM* | 4.8
Cc1cc[n+](-c2[nH]c(=O)sc2/C=N/N=C(\[O-])c2ccccc2)cc1C | 17.4% | -7.5% | 21.7 | 39.8µM* | -0.8% | -0.1
CC(C)OCCCn1c(SCC(=O)Nc2ccc(F)cc2)nc2c(sc3ccccc32)c1=O | -25.6% | / | / | 3.4% | -13.1% | /
CC1(C)CC(=O)C(C=Nc2ccc(O)cc2)=C(O)C1 | ? | ? | 26.3 | 0.0% | 23.1µM* | 0.5
Cc1nn2c(NCc3cccnc3)c3c(nc2c1-c1ccccc1)CCC3 | ? | -29.8% | -75.6* | / | ? | -21.5
Cc1cccc(N2CCN(C(=O)CCNS(=O)(=O)c3ccc4c(c3)CCN4C(=O)C3CC3)CC2)c1C | 18.4µM* | / | / | 2.2% | 18.4µM* | /
Cc1ccc(NC(=O)COC(=O)[C@@H]2CC(O)CN2S(=O)(=O)c2ccc3c(c2)OCCO3)cc1 (stereo not given in full) | -15.4% | ? | -9.1 | 1.1% | -1.3% | 10.3
Cc1cccc(C(O)c2ncc(-c3ccc(C(F)(F)F)cc3)[nH]2)c1C (stereo not given) | ? | / | 20.9 | / | ? | /
COc1ccc2c(c1)c(C(=O)N/N=C/c1cccc(O)c1)c(C)n2C | 18.4µM* | -20.2% | -8.8 | 5.6% | 10.3µM* | -11.0
COc1ccc(CNC(=O)Cc2csc3nc(-c4ccc(C)cc4)cn23)cc1 | -24.4% | / | / | 5.3% | -21.7% | /
CCN1C(=O)C(CC(=O)Nc2ccc(OC)cc2)N(Cc2ccc(OC)c(OC)c2)C1=S (stereo not given) | -13.2% | -8.3% | -12.2 | 1.2% | ? | 15.8
Cc1ccc(S(=O)(=O)CCC(=O)OCCOc2ccc(Br)cc2)cc1 | -7.7% | / | -8.3 | / | ? | /
O=C(Nc1ccc(-c2nc3cccnc3s2)cc1)c1ccc(Br)o1 | 11.6µM* | ? | 2.3 | 7.2% | 8.2µM* | -7.5
OC(c1ccc(F)c(F)c1)c1nc(-c2cccc(F)c2)cs1 (stereo not given) | 14.6µM* | / | 28.0 | / | ? | /
CC(=O)C1(O)CCC2C3CCC4CC(O)CCC4(C)C3C(=O)CC21C (stereo not given) | 12.7% | / | 22.1 | / | 0.8% | 40.7
O=C(O)c1ccc(N=Nc2c(O)ccc3ncccc23)cc1 | 4.11µM* | ? | 18.8 | / | 2.91µM* | -10.0
CNC(=O)CC1C(=O)N(c2ccc(Cl)cc2)C(=S)N1CCc1ccc(OC)c(OC)c1 (stereo not given) | ? | ? | -50.4* | -11.1% | 9.2µM* | -3.7
COc1ccc2nc(N3C(=O)C(O)=C(C(=O)c4ccco4)C3c3ccc(C)o3)sc2c1 (stereo not given) | -17.4% | 16.7% | 51.5 | 6.0% | 18.4µM* | 29.9
O=C1[C@H]2[C@H]3[C@H](O)[C@H](O)C/C(=N/OC[C@@H](O)COCc4ccco4)[C@@H]3CC[C@@H]2C(=O)N1C1CCCCC1 | / | / | / | 4.8%[21 µM] | / | /
CCCCNC(=O)c1cnn2c(C)c(Cc3c(F)cccc3Cl)c(C)nc12 | 7.31µM* | / | / | 0.0% | 3.66µM* | /
C=CCn1c(SCC(=O)NC(=O)Cc2ccccc2)nnc1-c1ccccc1F | -1.9% | 0.1% | 7.9 | -0.1% | -17.8% | -5.5
CC(=O)Nc1ccc2nc(NC(=O)c3ccco3)sc2c1 | ? | ? | -3.2 | / | ? | -14.9
SMILES | TDP1 cell CPT | ELG1 DNA repair | IL-1B inflam inh | TDP1 inh | TDP1 cell noCPT | Giardia kill
COc1ccc(C(=O)NC(C)CCc2ccccc2)c(O)c1 (stereo not given) | ? | -19.3% | -54.7* | / | ? | -21.9
COc1ccc(C(=O)CSc2n[nH]c(C)n2)cc1[N+](=O)[O-] | 0.2% | -21.7% | 6.1 | 0.0% | -15.2% | 9.1
COc1cccc(NC(=O)N2CCN3CCCCC3C2)c1 (stereo not given) | -18.2% | / | / | -3.8% | 1.9% | /
COc1ccc(-c2csc(NC(=O)Cc3ccccc3)n2)cc1OC | ? | 6.2% | 2.5 | 6.2% | 1.64µM* | 5.9
COc1ccc(NC(=O)N2CCCc3ccccc32)cc1 | -6.4% | ? | 6.5 | -4.0% | -15.1% | -5.4
CCCCN(CC)C(=O)Cn1nc(C)c2c(C)n(-c3ccccc3)nc2c1=O | -7.8% | / | / | -8.5% | -12.5% | /
O=C(CSc1ccccn1)Nc1ccc2c(c1)C(=O)c1ccccc1C2=O | ? | ? | 0.0 | 22.4µM* | 16.4µM* | ?
O=C(O)CCCN=Cc1c(O)c2ccccc2oc1=O | -10.1% | -11.9% | -16.1 | -2.5% | -29.0% | -5.6
O=C1CCCc2ccccc2N1Cc1c(Cl)cccc1Cl | -24.1% | 0.0% | -1.5 | 2.1% | ? | 7.7
COc1ccc(-c2nnc(SCC(=O)N(Cc3ccccc3)C(C)(C)C)o2)cc1OC | 23.1µM* | -0.5% | ? | 0.0% | 13µM* | 0.9
COc1cccc(CC(NC(C)=O)C(=O)NC2CCN(C(=O)c3ccc(Cl)cc3)CC2)c1 (stereo not given) | -21.9% | 1.4% | -5.2 | 1.4% | 5.8µM* | -24.8
O=C(Nc1ccc(NC(=O)c2ccco2)c(Cl)c1)c1ccccc1 | ? | 4.1% | ? | -7.7% | 23.1µM* | -6.8
CCCC(=O)Nc1ccc2nc(SCC(=O)N3CCOCC3)sc2c1 | ? | / | / | -2.6% | ? | /
O=C(C=Cc1ccccc1)c1cccs1 | 18.4µM* | / | -20.0 | / | 16.4µM* | 25.0
Cc1ccc2c(CC(=O)N(Cc3cccc(Cl)c3)C3CCS(=O)(=O)C3)coc2c1 (stereo not given) | ? | / | / | 2.5% | ? | /
